Growth data for 16 compounds are collected here from PubChem BioAssay (NCI).

Among the test systems are HCT-15 colon; HT29 colon; SNB-75 CNS; U251 CNS; PC-3 prostate; SK-MEL-5 melanoma; UACC-62 melanoma; LOX IMVI melanoma; SK-MEL-28 melanoma.
Experiment in all cases: NCI-60 one-dose screen, 48 h (100 = growth as untreated, 0 = no growth, -100 = all killed)
What all share (conditions): 10 µM unless noted

About 83,000 compounds went through this panel and 20% of them were active in at least one assay; those are over-represented in the sample as a whole.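 Testing used 96-well plates and a 48-hour single-concentration exposure. Example: -40 means 40% of the starting cells died.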 A number with no mark means an inactive call. The source made the active and inactive calls. Rule for the calls: active = growth percent below 10; inactive = the rest.

With `OCCNCCNc1c2ccccc2nc2ccccc12`, the growth with HCT-15 colon was 97.2%; in the assay with HT29 colon, 58%; with SNB-75 CNS it was 93.3%; in the assay on U251 CNS, 55.3%; with PC-3 prostate, 87.5%; in the assay on SK-MEL-5 melanoma, 88.4%. The growth was 66.6% in the assay with UACC-62 melanoma, 37.8% with LOX IMVI melanoma and 114% in the assay on SK-MEL-28 melanoma.
Turning to `Cc1cc2cc3cc(C)c(N(C)C)cc3nc2cc1N(C)C`, the growth is 71.6% with HCT-15 colon; 15.9% with HT29 colon; 26.6% with SNB-75 CNS; 15.4% in the assay on U251 CNS; 4.41% (active) with PC-3 prostate; 28.5% in the assay on SK-MEL-5 melanoma. For the same compound, the growth in the assay on UACC-62 melanoma is 58.5%; in the assay on LOX IMVI melanoma, 24%; in the assay with SK-MEL-28 melanoma, 40.6%.
Take `COC1/C=C\OC2(C)Oc3c(C)c(O)c4c(O)c(c(CN(C)CCO)c(O)c4c3C2=O)NC(=O)/C(C)=C\C=C/C(C)C(O)C(C)C(O)C(C)C(OC(C)=O)C1C` (stereo not drawn): the growth with HCT-15 colon is 104%; in the assay with HT29 colon it was 140%; with SNB-75 CNS, 83.2%; with U251 CNS it was 109%; with PC-3 prostate, 97.2%; with SK-MEL-5 melanoma, 108%. The figures for the growth with UACC-62 melanoma and in the assay on SK-MEL-28 melanoma were 97.6% and 124%, respectively.
With `c1ccc(Sc2ncnc3ccccc23)cc1`, the growth in the assay with HCT-15 colon is 75.2%; with HT29 colon, 88.2%; in the assay with SNB-75 CNS, 73.2%; in the assay with U251 CNS it was 87.2%; in the assay with PC-3 prostate, 83.5%; with SK-MEL-5 melanoma, 66.1%. Also, the growth was 66.2% with UACC-62 melanoma, 67.5% in the assay with LOX IMVI melanoma and 85.5% in the assay on SK-MEL-28 melanoma.
For `C/C=C/C(N)=O`, the growth with HCT-15 colon was 96.9%; in the assay on HT29 colon, 102%; in the assay on SNB-75 CNS it was 90.6%; in the assay with U251 CNS, 104%; with PC-3 prostate it was 93.9%; in the assay with SK-MEL-5 melanoma it was 96.7%. In addition, the growth in the assay with UACC-62 melanoma was 105%; in the assay with LOX IMVI melanoma, 99.3%; in the assay on SK-MEL-28 melanoma it was 93%.
With `CCCCCCCCCCCCCC1=NCCN1CCO`, the growth with HCT-15 colon was 47.2%; in the assay on HT29 colon, 10.1%; in the assay on SNB-75 CNS it was 150%; in the assay with U251 CNS it was 50.8%; in the assay with PC-3 prostate, 31.6%; in the assay on SK-MEL-5 melanoma, 81.8%. The growth in the assay on UACC-62 melanoma is 93.5%; in the assay with LOX IMVI melanoma it was -52.8% (active); with SK-MEL-28 melanoma it was 115%.
`O=C(/C=C\c1ccc2ccccc2n1)c1cc(Cl)ccc1O`: the growth is 73.6% in the assay with HCT-15 colon; 71.6% in the assay on HT29 colon; 90.6% in the assay on SNB-75 CNS; 44.3% with U251 CNS; 90.9% with PC-3 prostate; 97% in the assay with SK-MEL-5 melanoma. The growth is 71.4% in the assay with UACC-62 melanoma and 99.6% in the assay with SK-MEL-28 melanoma.
As for `Cn1c2ccccc2c2c3[nH]c(=O)[nH]c(=O)c3c3c4ccccc4n(C)c3c21`, the growth with HCT-15 colon is 24.2%; with HT29 colon it was 14.4%; in the assay with SNB-75 CNS it was -38.4% (active); in the assay with U251 CNS, 21.9%; in the assay with PC-3 prostate, 41.1%; with SK-MEL-5 melanoma, 29.3%. The growth with UACC-62 melanoma is 43%; in the assay on SK-MEL-28 melanoma, 27.2%.
On to `CCN(CC)CCCC(C)NCCCNc1cccc2cccnc12` (stereo not drawn), for which the growth in the assay with HCT-15 colon was 104%; in the assay with HT29 colon it was 92%; in the assay on SNB-75 CNS, 89.9%; in the assay with U251 CNS, 91.4%; with PC-3 prostate, 87.3%; with SK-MEL-5 melanoma, 98.5%. Besides, the growth in the assay on UACC-62 melanoma was 90.4%; in the assay with SK-MEL-28 melanoma, 123%.
Take `COc1ccc(-c2cc(-c3cccnc3)nc3sc4c(=O)n(-c5ccc(C)cc5)cnc4c23)cc1OC`: the growth was 94.2% with HCT-15 colon; 104% in the assay with HT29 colon; 74.9% with SNB-75 CNS; 103% in the assay with U251 CNS; 91.2% in the assay on PC-3 prostate; 94.2% in the assay on SK-MEL-5 melanoma. For the same compound, the growth in the assay with UACC-62 melanoma is 97.3%; in the assay on SK-MEL-28 melanoma, 89.3%.
Consider `Cc1cc2c(cc1C)NC1=C(N2)OC(c2c3ccccc3cc3ccccc23)C1=O` (stereo not drawn), for which the growth is 0.544% (active) in the assay with HCT-15 colon; 12.5% with HT29 colon; 49.4% with SNB-75 CNS; -8.89% (active) in the assay with U251 CNS; 28.2% with PC-3 prostate; -40.6% (active) with SK-MEL-5 melanoma. The values for the growth in the assay with UACC-62 melanoma, with LOX IMVI melanoma and in the assay with SK-MEL-28 melanoma were 3.19% (active), -35.4% (active) and 31.5%, respectively.
Take `N#Cc1c(N)nc(N)nc1Nc1ccc(Br)cc1`: the growth in the assay on HCT-15 colon is 103%; with HT29 colon, 93.9%; in the assay with SNB-75 CNS, 96.8%; in the assay with U251 CNS it was 96.9%; with PC-3 prostate, 79.1%; in the assay on SK-MEL-5 melanoma it was 89.6%. Moreover, the results for the growth with UACC-62 melanoma, with LOX IMVI melanoma and in the assay with SK-MEL-28 melanoma were 86.4%, 92.4% and 110%, respectively.
As for `OCC1C2C=CC(C2)C1CO` (stereo not drawn), the growth was 110% in the assay on HCT-15 colon; 97.6% in the assay on HT29 colon; 75.8% in the assay with SNB-75 CNS; 100% with U251 CNS; 79.5% in the assay on PC-3 prostate; 130% in the assay on SK-MEL-5 melanoma. Also, the values for the growth with UACC-62 melanoma, with LOX IMVI melanoma and in the assay on SK-MEL-28 melanoma were 107%, 101% and 107%, respectively.
With `N#Cc1ccc(NC(=O)Nc2ccc(Cc3ccc(NC(=O)Nc4ccc(C#N)cc4)cc3)cc2)cc1`, the growth in the assay with HCT-15 colon was 25.9%; with HT29 colon, 52.5%; in the assay on SNB-75 CNS, 83.3%; in the assay with U251 CNS, 34.4%; in the assay with PC-3 prostate, 23.3%; in the assay on SK-MEL-5 melanoma, 10.5%. The growth was 14.2% in the assay with UACC-62 melanoma, -67.6% (active) with LOX IMVI melanoma and 36.7% in the assay with SK-MEL-28 melanoma.
With `Cc1ccc(N)cc1F`, the growth in the assay on HCT-15 colon is 91.7%; with HT29 colon, 110%; in the assay on SNB-75 CNS, 101%; with U251 CNS, 95.8%; in the assay on PC-3 prostate, 108%; with SK-MEL-5 melanoma, 104%. Also, the growth in the assay with UACC-62 melanoma was 96%; with SK-MEL-28 melanoma it was 117%.
In the case of `CCN(CC)Cc1cc(Nc2c3ccc(Cl)cc3nc3c(C)cccc23)ccc1O`, the growth in the assay on HCT-15 colon was -45.8% (active); with HT29 colon, -41.8% (active); in the assay with SNB-75 CNS, -99.4% (active); in the assay on U251 CNS, -62.4% (active); in the assay on PC-3 prostate it was -48.9% (active); with SK-MEL-5 melanoma it was -96.5% (active). Besides, the growth in the assay with UACC-62 melanoma was -79.3% (active); in the assay with LOX IMVI melanoma it was -84.9% (active); in the assay on SK-MEL-28 melanoma it was -65.5% (active).
